Rab9 prom act – activates the Rab9 promoter; Potency, µM (highest dose often 9.22 µM), hits mostly activators; Huh7 Rab9 promoter-luciferase reporter, luminescence, 24 h; AID 485297; actives 2.8% (n = 320,000); further: nearly all actives have a fitted effect of over 60% in size
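Luminescence from Amplite-detected luciferase (10 minutes, ambient) reports Rab9 promoter activation. Before that, stable Rab9-luciferase Huh7 cells (1500/well, reduced-serum OP-MEM I plus 10% FBS) were exposed to compound for 24 hours at 37C.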
ELG1 genotoxic – genotoxicity induction in ELG1-luciferase HEK293T cells; HEK293T ELG1-luciferase reporter, luminescence, 16 h; Potency, µM (doses to about 46 µM), hits mostly activators; actives 1.3% (n = 330,000); further: nearly all actives have a fitted effect of over 60% in size
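Reporter readout depends on ELG1 protein level, which increases with genetic stress. After 16 hr compound exposure at 37 °C, luciferase activity was quantified using ONE-Glo.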
NPC1 prom act – activators of NPC1 promoter. Huh7 NPC1 promoter luciferase reporter, 24 h. Potency, µM (titrated, usually from 9.22 µM), most hits filed as activators. actives 2.4% (n = 320,000). AID 485313; further: nearly all actives have a fitted effect of over 60% in size
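Luminescence from an NPC1 promoter-driven luciferase reporter in stably transfected Huh7 cells was measured after 24 h compound treatment at 37 °C, followed by 10 min ambient incubation with luciferase detection reagent.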
FLuc counter – inhibits or activates purified firefly luciferase, miR-21 counter-screen. Potency, µM (titrated, usually from 57.5 µM), hits mostly inhibitors. purified FLuc, Km substrates, luminescence inhibition. P08659. AID 588342. actives 6.9% (n = 360,000); further: nearly all actives have a fitted effect of over 55% in size
Target sequence (P08659 whole entry, looked up): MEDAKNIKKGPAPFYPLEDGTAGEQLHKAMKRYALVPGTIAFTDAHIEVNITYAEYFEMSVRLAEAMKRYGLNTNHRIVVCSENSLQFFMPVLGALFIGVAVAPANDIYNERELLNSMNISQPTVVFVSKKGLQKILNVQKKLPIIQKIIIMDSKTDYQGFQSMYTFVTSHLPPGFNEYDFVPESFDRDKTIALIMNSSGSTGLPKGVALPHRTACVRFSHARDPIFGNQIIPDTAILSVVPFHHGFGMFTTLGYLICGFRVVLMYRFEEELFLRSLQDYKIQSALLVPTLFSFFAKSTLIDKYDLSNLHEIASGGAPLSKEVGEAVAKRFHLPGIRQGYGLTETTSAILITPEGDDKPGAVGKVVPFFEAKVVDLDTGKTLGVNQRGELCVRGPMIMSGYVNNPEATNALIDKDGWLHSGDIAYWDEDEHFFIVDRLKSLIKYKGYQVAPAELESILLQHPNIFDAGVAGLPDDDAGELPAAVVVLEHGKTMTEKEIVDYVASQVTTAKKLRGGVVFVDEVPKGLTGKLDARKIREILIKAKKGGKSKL
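Purified P. pyralis luciferase, 10 nM final, with Km-level 10 uM D-luciferin and 10 uM ATP in 50 mM Tris acetate pH 7.5, 10 mM Mg acetate, 0.01% Tween-20, 0.05% BSA; 6-point qHTS titration about 60 µM downward; luminescence read.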
Luc counter – counter-screen: inhibitors of Kinase-Glo firefly luciferase | Kinase-Glo luciferase, ATP luminescence, 8 min | Potency, µM (series often up to 38.3 µM), hits mostly inhibitors | actives 0.28% (n = 200,000); further: nearly all actives have a fitted effect of over 60% in size
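Light output from Kinase-Glo luciferase with luciferin and 10 uM ATP in 50 mM imidazole pH 7.2, KCl, MgCl2, Tween 20, BSA; compound pin-delivered, 8-min ambient incubation, then luminescence read.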
SMN2 splice enh – increases expression of the SMN2 splice variant | HEK293 SMN2-luciferase splicing reporter, luminescence, 30-36 h | actives 2.8% (n = 210,000) | Potency, µM (doses to about 46.1 µM), actives largely listed as activators; further: nearly all actives have a fitted effect of over 55% in size
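HEK293 cells carry an SMN2 […]–luciferase reporter in which exon 7 inclusion puts luciferase in frame. Cells were plated 10-12 h before compound addition, then incubated 30-36 h at 37C. ONE-Glo luminescence was read; sodium butyrate at 4.5 mM final served as control.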
A number is an active result; . = inactive; ? = inconclusive; / = no result given. Shown are actives, neighbours in structure and some others; about 7.3% of the full set was active somewhere. The call rests on the fitted dose curve; in most records, active means well fitted curve in the direction sought with a large enough effect; inconclusive means small, poorly fitted or top-dose-only effect, or another doubt; inactive means no such curve, though single readings can be large; an effect the other way counts as inactive or inconclusive.

SMILES	Rab9 prom act	ELG1 genotoxic	NPC1 prom act	FLuc counter	Luc counter	SMN2 splice enh
CCN(CC)c1ccc(/C=C(/C#N)C(=O)NC(C)C)o1	.	.	.	?	.	.
COc1cccc(NC(=O)N2CCN3CCCCC3C2)c1 (configuration not stated)	/	/	/	.	/	/
C=CCn1c(/N=C/c2ccc(OC)cc2)nc2ccccc21	.	.	.	0.43µM	/	/
Cc1cc(C)cc(Nc2ncnc3c2nc2n3CCCC2)c1	/	/	/	.	/	/
O=C(NN1C(=O)/C(=C/c2ccc(O)cc2)SC1=S)c1ccccc1O	.	.	.	?	/	/
CCn1c(NCc2ccc(N(C)C)cc2)nc2ccccc21	.	?	.	13µM	.	.
CC1(C)Cc2nc3sc4c(NCCO)ncnc4c3cc2CS1	?	.	.	19µM	/	/
CCOc1ccccc1CNc1nc2ccccc2n1C	.	.	.	.	/	/
Cc1cc(C(=O)Nc2sc3c(c2C#N)CCCC3)no1	1.58µM	?	3.16µM	2.39µM	.	6.31µM
CC(C)COC(=O)n1ccc(C(=O)N2CCCCC2)n1	.	.	.	.	.	.
CC1CCN(S(=O)(=O)c2ccc3c(ccn3CC(=O)NCc3ccc(N(C)C)cc3)c2)CC1	/	/	/	.	/	/
COc1cc(-c2cc(=O)c3ccccc3o2)ccc1O	?	14.6µM	.	?	.	?
O=C(NCCc1ccccc1)C(=O)Nc1ccc2c(c1)OCCO2	.	?	.	.	.	.
COc1cccc(NC(=O)Nc2cccnc2)c1	.	.	.	17µM	/	/
Oc1ccccc1/C=N/c1c(-c2ccco2)nc2ccccn12	?	?	?	26.9µM	?	.
NC(=O)C1=NOC(CNc2ncc(C(F)(F)F)cc2Cl)C1 (configuration not stated)	?	23µM	.	?	.	.
Cc1csc(NC(=O)CSc2nnc(-c3ccoc3C)o2)n1	?	.	?	.	.	11µM
CCOC(=O)c1c(C)[nH]c(C(=O)Nc2ccc(C)c(Cl)c2)c1C	4µM	?	2µM	2.4µM	.	11µM
CNc1nc(Nc2ccc(Br)cc2)nc(N)c1[N+](=O)[O-]	3.55µM	?	?	.	.	.
COC(=O)C(C(=O)OC)C(Cc1cc(F)cc(F)c1F)NC=O (configuration not stated)	/	/	/	/	.	.
C=CCn1c(NC(=O)c2ccccc2)nc2ccccc21	?	.	?	24µM	/	/
N#Cc1c(Cl)nsc1NC(=O)c1ccccc1	.	.	.	15.1µM	.	.
CC(CNC(=O)C1CCN(Cc2cc3ccccc3n2Cc2ccccc2)CC1)c1ccccc1 (configuration not stated)	/	/	/	.	/	/
CCOC(=O)c1ccccc1NC(=O)C(=O)Nc1ccc2nc3n(c(=O)c2c1)CCCCC3	/	/	/	.	/	.
CCn1c(C(=O)NCc2ccccc2Br)cc2oc3ccccc3c21	/	/	/	.	/	4.5µM
SMILES	Rab9 prom act	ELG1 genotoxic	NPC1 prom act	FLuc counter	Luc counter	SMN2 splice enh
COc1ccc(-c2cc3ccccc3oc2=O)cc1NC(=S)NC(=O)c1ccc2c(c1)OCCO2	.	?	.	?	.	.
CCc1ccc(Oc2c(C(F)(F)F)oc3c(CN4CCCC(C)C4)c(O)ccc3c2=O)cc1 (configuration not stated)	/	/	/	.	/	.
CCCNC(=O)[C@H]1O[C@@H]1C(=O)N[C@H](C(=O)N1CCC[C@H]1C(=O)OC)[C@@H](C)CC	/	/	/	/	/	.
Cc1cc(C(=O)COc2cccc3cccnc23)c(C)n1C	.	.	?	16.9µM	.	?
Cc1cc(NC(=O)Nc2ccc3c(ccn3C)c2)sn1	6.51µM	/	7.31µM	/	.	?
CN=c1scc(C)n1/N=C/c1ccc2c(c1)OCO2	0.35µM	0.65µM	0.71µM	1.3µM	.	4.5µM
Oc1c(C=Nc2ccc(Cl)cn2)sc2ccccc12	?	5.8µM	?	0.34µM	/	/
Oc1cc2c(cc1O)C1c3ccc(O)c(O)c3OCC1(O)C2 (configuration not stated)	.	.	.	8.5µM	?	.
Cc1cccc(N2CCN(C(=O)c3c4c(nc5ccccc35)C(=O)N(C3CCCCC3)C4)CC2)c1C	/	/	/	.	/	/
Cc1cc(/C=C(\C#N)C(=O)NCc2cccs2)c(C)n1-c1ccccc1F	3.5µM	?	3.5µM	2.1µM	.	.
Cc1cccc(C)c1NC(=O)C(=O)NCC(c1ccc2c(c1)OCO2)N1CCOCC1 (configuration not stated)	/	/	/	.	/	/
CC(C)N(C(=O)CSc1nnc(NC(=O)c2ccco2)s1)C(C)C	.	.	.	.	.	.
Cc1ccc2nc(NC(=O)COC(=O)c3ccccn3)sc2c1	?	.	?	15µM	.	?
O=C(NCCc1ccccc1)c1cccc([N+](=O)[O-])c1	.	?	.	?	.	11µM
